Reference: PubChem BioAssay (Tox21)
Results filed as inconclusive are left out. Values without a mark were called inactive. The call rests on the fitted dose curve.

The molecules below were run against Peroxisome proliferator-activated receptor delta (Homo sapiens) (UniProt Q03181) (assay: qHTS assay to identify small molecule agonists of the peroxisome proliferator-activated receptor delta (PPARd) signaling pathway (AID 743212)). Conditions: HEK293H PPARd-UAS-bla, beta-lactamase FRET ratio, 17 h; series mostly up to 62.6 µM; activation: at the top concentration.
Sequence of Peroxisome proliferator-activated receptor delta (Homo sapiens) (Q03181 whole entry, looked up): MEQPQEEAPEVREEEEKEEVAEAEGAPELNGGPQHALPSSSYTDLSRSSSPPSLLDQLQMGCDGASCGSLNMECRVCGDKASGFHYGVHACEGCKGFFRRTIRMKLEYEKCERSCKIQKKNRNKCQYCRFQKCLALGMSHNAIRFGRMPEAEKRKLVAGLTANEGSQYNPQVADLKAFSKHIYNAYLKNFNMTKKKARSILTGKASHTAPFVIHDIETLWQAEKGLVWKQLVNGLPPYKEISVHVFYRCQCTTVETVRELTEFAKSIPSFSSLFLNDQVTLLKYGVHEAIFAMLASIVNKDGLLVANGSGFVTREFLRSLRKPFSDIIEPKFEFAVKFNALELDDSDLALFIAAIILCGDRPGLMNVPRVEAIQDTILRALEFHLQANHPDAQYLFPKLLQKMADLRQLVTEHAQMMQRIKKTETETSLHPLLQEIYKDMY
Source text: U.S. Tox21 Program National Center for Advancing Translational Sciences [NCATS] NIH Chemical Genomics Center [NCGC] U.S. Environmental Protection Agency [EPA] National Institutes of Environmental Health Sciences [NIEHS] National Toxicology Program [NTP] U.S. Food and Drug Administration [FDA] Tox21 Assay Overview: The peroxisome proliferator-activated receptors (PPARs) are lipid-activated transcription factors of the nuclear receptor superfamily with three distinct subtypes namely PPAR alpha, PPAR delta (PPARd) and PPAR gamma. All these subtypes heterodimerizes with Retinoid X receptor (RXR) and have different physiological functions. […] To identify the compounds that activate PPAR-delta signaling, GeneBLAzer PPAR delta UAS-bla HEK293H cell line (Invitrogen, Carlsbad, CA, USA) containing a beta-lactamase reporter gene under the control of an Upstream Activator Sequence (UAS) was used to screen the Tox21 compound library.
Tox21 Assay Protocol Summary: PPARd-bla cells were dispensed at 3000 cells/6uL/well in 1536-well black wall/clear bottom plates using a Multidrop Combi (Thermo Fisher Scientific, Waltham, MA) dispenser. After the assay plates were incubated at 37 C and 5% CO2 for 5 h, 23 nL of compounds dissolved in DMSO, positive controls or DMSO only was transferred to the assay plate by a Pintool station (Kalypsys, San Diego, CA). The assay plates were incubated at 37C for 17 h. After 1 uL of LiveBLAzerTM B/G FRET substrate was added using a Bioraptr Flying Reagent Dispenser (FRD) workstation (Beckman Coulter, Indianapolis, IN, USA), the plates were incubated at room temperature for 2 h, and fluorescence intensity was measured by an Envision plate reader (PerkinElmer, Shelton, CT).
On the % scale 0 is the no-effect control and ±100 the full control effect.

| Compound | activation |
| --- | --- |
| C=C(C)c1cccc(C(=C)C)c1 | 0.709% |
| CCC(=O)C(=O)CC | 1% [at 81.1 µM] |
| C#C[C@]1(O)CC[C@H]2[C@@H]3[C@H](C)CC4=C(CCC(=O)C4)[C@H]3CC[C@@]21C | -9.88% |
| O=C(O)O | -0.685% [at 5.95 µM] |
| O=[N+]([O-])c1ccc(O)cc1C(F)(F)F | 3.77% |
| CCC(=O)OC(=O)CC | 0.144% |
| COc1ccc(-c2coc3cc(O)ccc3c2=O)cc1 | 4.25% |
| CC(C)(C)CC(C)(C)c1ccc(Nc2ccc(C(C)(C)CC(C)(C)C)cc2)cc1 | 5.67% [at 5.95 µM] |
| OCCN1CCN(CCCN2c3ccccc3Sc3ccc(C(F)(F)F)cc32)CC1 | -11.1% |
| Cc1cccc2cccnc12 | 0.955% |
| CC1(C)CCC[C@]2(C)[C@H]3CC(=O)O[C@]3(C)CC[C@@H]12 | -2.68% |
| C=CCn1c(=O)n(CC=C)c(=O)n(CC=C)c1=O | -2.64% |
| C[C@H]1NCc2cc(-c3ccc4c(=O)c(C(=O)O)cn(C5CC5)c4c3OC(F)F)ccc21 | -2.2% [at 29.1 µM] |
| CCCCCCCC/C=C\CCCCCCCCN | 2.18% |
| O=S(=O)(O)c1ccc(N=Nc2c(O)ccc3ccccc23)cc1 | -6.34% |
| CC(CO)Oc1ccccc1 (stereo not given) | -2% [at 81.1 µM] |
| [Cl][Pt-2]([Cl])([Cl])[Cl] | 3.91% [at 81.1 µM] |
| CN(C)Cc1ccccc1O | 0.295% |
| CCCC[P+](C)(CCCC)CCCC | 1.68% [at 81.1 µM] |
| COc1cc(S(=O)(=O)O)c(C)cc1N=Nc1c(O)ccc2cc(S(=O)(=O)O)ccc12 | -1.37% |

| Compound | activation |
| --- | --- |
| CCC(COC(=O)CCS)(COC(=O)CCS)COC(=O)CCS | -5.6% |
| O[C@@H]([C@H](O)[C@H](O)CBr)[C@H](O)CBr | 1.02% |
| O=C(O)c1cccc(C(F)(F)F)c1 | 1.19% |
| CC(C)=CCC1=C(O)c2ccccc2C(=O)C1=O | 0.926% |
| CCC(CC)C(C)CCOC(C)=O (stereo not given) | -2.01% |
| C=CC(C)(CCC=C(C)C)OC=O (stereo not given) | -2.08% |
| CC(=O)CC(=O)Nc1ccc(S(=O)(=O)O)cc1 | 0.269% |
| COC(=O)Nc1nc2ccc(C(=O)c3ccccc3)cc2[nH]1 | -6.84% |
| O=C1C(c2[nH]c3ccc(S(=O)(=O)O)cc3c2O)=Nc2ccc(S(=O)(=O)O)cc21 | 4.09% |
| CCCCCCCCCCCCOCCOCCOCCOCCOCCOCCOCCOCCOCCO | 1.75% |
| CC1=Nc2ccccc2C1(C)C | 0.95% |
| CCCCCC(C)OC(=O)COc1ccc(Cl)c2cccnc12 (stereo not given) | -1.07% |
| CN1CCCCC1CCN1c2ccccc2Sc2ccc(S(C)=O)cc21 (stereo not given) | -3.97% |
| CN(C)CCN1CCN(c2cccc(Cl)c2)C1=O | -0.803% |
| C=CC(=O)Nc1cc2c(Nc3ccc(F)c(Cl)c3)ncnc2cc1OCCCN1CCOCC1 | 0% |
| CC(C)=CCNc1ncnc2c1ncn2[C@@H]1O[C@H](CO)[C@@H](O)[C@H]1O | 0.909% |
| CCN(CC)c1ccc2c(-c3ccc(S(=O)(=O)O)cc3S(=O)(=O)[O-])c3ccc(=[N+](CC)CC)cc-3oc2c1 | 0.386% [at 81.1 µM] |
| ClCCl | 0.0208% |
| O=C(Oc1ccccc1)Oc1ccccc1 | 0.625% |
| CC(CCc1ccccc1)NCC(O)c1ccc(O)c(C(N)=O)c1 (stereo not given) | 2.4% |
